Records with an inconclusive call do not appear. Calls of active or inactive are those of the source. The call rests on the fitted dose curve; in most records, active means well fitted activation curve with a large enough effect; inconclusive means small, poorly fitted or top-dose-only effect; inactive means no such curve, though single readings can be large or run the other way.
assay: qHTS Assay for Rab9 Promoter Activators: Initial hit validation from the primary screen; conditions: Huh7 Rab9 promoter luciferase reporter, 24 h; series mostly up to 46.1 µM; activation: at the top concentration; on activation: % of control where 0% means no effect
Method in brief: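 Luciferase signal, read 10 min after Amplite reagent, reports Rab9 promoter activation. Compounds in DMSO were applied for 24 h at 37C to Rab9-luciferase Huh7 cells, pre-incubated 2 h in reduced-serum medium with 10% FBS.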
Potency means the concentration at half of the fitted maximal effect.

activation, inactive:
Cc1nc(SCC(=O)NC(=O)NC(C)(C)C)nc(C)c1C -2.54%, Cc1nc(-c2ccc(S(=O)(=O)Oc3ccc(Cl)cc3Cl)s2)cs1 -13.4%, NCCOc1ccccc1-c1ccccc1 -3.52%, COCc1cc(C)nc(N/N=C/c2ccc(-c3ccc(Cl)cc3[N+](=O)[O-])o2)c1C#N 12.7%, NC(=O)C(=O)NN=C1C2CC3CC(C2)CC1C3 0%, COc1ccc([N+](=O)[O-])cc1COc1ccc2c(-c3ccccc3)cc(=O)oc2c1 2.92%, O=C(c1cccc(Oc2ccc([N+](=O)[O-])cc2)c1)N1CCOCC1 -14.3%, O=C(c1cc2cc([N+](=O)[O-])ccc2oc1=O)n1cccn1 0.777%, Cc1[nH]n(-c2cccc3ccccc23)c(=O)c1/C=N/c1sc2c(c1C#N)CCC2 6.46%, Cc1ccc(NC(=O)c2cccc(N3C(=O)CCC3=O)c2)nc1 9.67%

Potency, active:
Cc1ccc(N(O)C(=O)NCCCCNC(=O)N(O)c2ccc(C)cc2)cc1 15800 nM, O=C(Nc1nc2ccc(F)cc2s1)c1ccc(N2CCCC2=O)cc1 199 nM, CCC(=O)Nc1cc(-c2cc3ccccc3oc2=O)ccc1OC 791 nM, Cc1ccc(C#N)c(SCC(=O)Nc2nccs2)n1 791 nM, CC(=O)Nc1ccc(-c2csc(Nc3ncccn3)n2)cc1 353 nM, CC(C)(C)NC(=S)NNC(=O)c1ccc2ncccc2c1 1770 nM

Source: PubChem BioAssay AID493200 (National Center for Advancing Translational Sciences (NCATS), 2011)
